# Data taken from PubChem BioAssay (NCATS).
# Inconclusive results are not listed. Active and inactive are the calls of the source. Calls follow the shape of the full dose curve.
# Assay: NCATS anti-infectives library activity on the primary C. elegans qHTS viability assay (AID 1745855)
# Outline: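 GFP read-out by 488 nm laser cytometry at day 0, 3 and 7, gated on object perimeter, area and peak intensity, scored viability of PE254-GFP-FLuc worms exposed to compound in S medium with bacterial capsules at 21 °C.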
# Potency is read from the fitted curve at half-maximal effect.
smiles,measurement,value
COc1ccc(-c2oc3cc(OC)c(OC)c(O)c3c(=O)c2OC)cc1O,Potency,0.816 µM (active)
